# Assay outcomes as filed in PubChem.
# TDP1 cell noCPT: qHTS for Inhibitors of human tyrosyl-DNA phosphodiesterase 1 (TDP1): qHTS in cells in absence of CPT; DT40 Tdp1-/- hTDP1 cells, no CPT, ATP luminescence, 48 h; Potency, µM (highest dose often 46.2 µM), inactives show at the highest dose activity change, negative = growth inhibition, actives largely listed as inhibitors; hit rate 15% among 420,000; also: nearly all actives have a fitted effect of over 55% in size
#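 Growth kinetics read by CellTiter-Glo luminescence after ≥48 hr at 37 °C. Cells: DT40 Tdp1-/- stably carrying human TDP1, 400 per well, compound exposure in the absence of CPT (DMSO vehicle).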
# TDP1 inh: qHTS Assay for Inhibitors of Tyrosyl-DNA Phosphodiesterase (TDP1) | hit rate 0.28% among 350,000 | Potency, µM (doses to about 130 µM), inactives show at the top dose activity change, negative = inhibition, usual class: inhibitors | recombinant TDP1, AlphaScreen DNA substrate cleavage; also: nearly all actives have a fitted effect of over 40% in size
#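 E. coli-derived human Tdp1, 1 nM final. Cpd preinc 15 min RT; substrate 15 nM final, 5 min RT; AS bead mix 10 ug/ml final, 10 min RT. Signal loss = tyrosine-FITC cleavage. No-enzyme wells = max signal.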
# VDR inh: Inhibitors of the vitamin D receptor (VDR): qHTS; AID 504847, 2011; hit rate 0.93% among 400,000; VDR-SRC2-3 peptide fluorescence polarization, 2 h; Potency, µM, for the others: max response, negative = inhibition, hits mostly inhibitors
#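 VDR–SRC2-3 interaction, FP format. Cmpds 23 nl via pintool, brief spin, 2 h ambient incubation.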
# GCN5L2 inh: qHTS Assay for Inhibitors of GCN5L2; Histone acetyltransferase KAT2A (Homo sapiens), Q92830; GCN5L2 HAT assay, ThioGlo1 CoA-SH fluorescence; Potency, µM (doses to about 58.9 µM), for the others: top-dose activity change, negative = inhibition, actives largely listed as inhibitors; hit rate 0.21% among 390,000
#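 Titration-based screen in which CoA formation is detected via maleimide probe ThioGlo1 (50uM) turning fluorescent on thiol reaction; substrates H3(1-25) 75uM and acetyl-CoA 70uM, GCN5L2 20nM, 20 min incubation at room temperature.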
# DT40 TDP1 CPT: qHTS for Inhibitors of human tyrosyl-DNA phosphodiesterase 1 (TDP1): qHTS in cells in presence of CPT | chicken DT40 Tdp1-/-;hTDP1 cells + 20 nM CPT, ATP luminescence, 48 h | hit rate 12% among 420,000 | AID 686979, 2013 | Potency, µM (doses to about 46.2 µM), for the others: at the top dose activity change, negative = growth inhibition, usual class: inhibitors; also: nearly all actives have a fitted effect of over 55% in size
#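 Cell growth measured by CellTiter-Glo luminescence after a minimum 48 h, 37 C compound exposure with 20 nM CPT in Tdp1-knockout DT40 cells stably expressing hTDP1, seeded 400/well; qHTS titration format.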
# PLK1 PBD block: qHTS for Inhibitors of PLK1-PDB (polo-like kinase 1 - polo-box domain): Primary Screen; Serine/threonine-protein kinase PLK1 (Homo sapiens), P53350; Plk1 PBD binding of FITC phosphopeptide, fluorescence polarization; Potency, µM, inactives show max response, negative = inhibition, hits mostly inhibitors; hit rate 2.8% among 360,000; AID 720504, 2013; also: series mostly up to about 57 µM; nearly all actives have a fitted effect of over 65% in size
# Target sequence (P53350 whole entry, looked up, the tested form may be a part): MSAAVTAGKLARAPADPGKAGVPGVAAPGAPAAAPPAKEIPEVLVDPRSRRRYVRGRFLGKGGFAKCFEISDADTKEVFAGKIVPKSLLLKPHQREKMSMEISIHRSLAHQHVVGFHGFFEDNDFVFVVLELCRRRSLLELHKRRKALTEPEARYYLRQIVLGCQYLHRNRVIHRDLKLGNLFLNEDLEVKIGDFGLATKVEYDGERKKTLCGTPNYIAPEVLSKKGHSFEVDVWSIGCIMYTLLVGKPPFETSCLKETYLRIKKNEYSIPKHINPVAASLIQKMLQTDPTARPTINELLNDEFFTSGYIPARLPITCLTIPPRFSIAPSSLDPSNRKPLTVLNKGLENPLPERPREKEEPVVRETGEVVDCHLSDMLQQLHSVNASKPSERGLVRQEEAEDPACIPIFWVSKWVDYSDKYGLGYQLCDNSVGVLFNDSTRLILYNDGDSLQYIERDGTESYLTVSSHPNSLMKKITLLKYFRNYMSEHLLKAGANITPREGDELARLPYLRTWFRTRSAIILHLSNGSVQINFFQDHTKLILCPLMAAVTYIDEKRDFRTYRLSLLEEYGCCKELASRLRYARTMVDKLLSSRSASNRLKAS
# The depositor's hits bear a star; ? = inconclusive; / = no result given. A selection: hits, their analogues and other compounds. The true share with any hit is near 18%. Calls follow the shape of the dose curve; as a rule, active = well fitted curve in the direction sought with a large enough effect; inconclusive = small, poorly fitted or top-dose-only effect, or another doubt; inactive = no such curve, though single readings can be large; an effect the other way counts as inactive or inconclusive. % is scaled to controls: 0 for no effect and ±100 for the full control effect; potency is read from the fitted curve at half-maximal effect.
SMILES,TDP1 cell noCPT,TDP1 inh,VDR inh,GCN5L2 inh,DT40 TDP1 CPT,PLK1 PBD block
Cc1cccc(NC(=S)N=Nc2c(O)n(CN3CCOCC3)c3ccccc23)c1C,5.8µM*,8%,-10%,28%,5.8µM*,-3%
CCOc1ccc(S(=O)(=O)N(CC)CC(=O)N2CCOCC2)cc1C,-17%,1%,4%,-2%,-2%,-4%
CCCN(CC)C(CC)C(=O)Nc1c(C)cccc1C (centres undefined),-13%,/,/,/,0%,/
Cc1cccc(C(=O)N2CCCC(N3CCN(c4ccc(F)cc4)CC3)C2)n1 (centres undefined),-21%,4%,8%,-2%,-28%,-9%
COc1ccc(Br)cc1CNC(=O)c1cc(=O)[nH]c2ccc(S(=O)(=O)N3CCCCC3C)cc12 (centres undefined),?,8%,19%,2%,?,/
CCOC(=O)c1ccc(S(=O)(=O)N2CCN(C)CC2)cc1,-2%,-2%,-8%,3.5µM*,3%,-8%
CCN=c1scc(C)n1/N=C/c1ccc(O)c(O)c1O,7.3µM*,6%,-12%,-6%,15µM*,6.7µM*
CCCCCCCCCCCCCCCC(=O)O[C@H](CC(=O)O)C[N+](C)(C)C,30µM*,8%,/,/,?,/
Cc1cccc(C(=O)C2CCN(S(=O)(=O)c3cccc(C(=O)O)c3)CC2)c1,-18%,1%,-17%,-4%,4%,-14%
CC1=NN(c2ccccc2)C(=O)/C1=C/c1ccc[nH]1,-10%,11%,6%,-3%,-2%,-7%
CC(C)CCNC(=O)CCc1nnc2ccc(N3CCC(C)CC3)nn12,-24%,/,-15%,?,-14%,-2%
COc1ccc(CNC(=O)COc2ccc(S(=O)(=O)N3CCOCC3)cc2)cc1,?,/,-16%,3%,?,-10%
O=C(CCl)N(C1CCCC1)C1CCS(=O)(=O)C1 (centres undefined),15µM*,5%,2%,-1%,18µM*,-6%
COc1ccccc1NC(=O)c1coc(=O)c(Br)c1,2.1µM*,0%,2%,-7%,0.73µM*,-19%
O=C(NC1CCCCC1)C(c1ccccc1)N(Cc1ccco1)C(=O)Cn1cnc2ccccc21 (centres undefined),23µM*,-7%,2%,-4%,23µM*,2%
CNC(=O)COc1ccc(S(=O)(=O)N2CCCC2)cc1,?,2%,50µM*,-7%,29µM*,5.3µM*
Cc1nn(-c2ccccc2)c(Cl)c1/C=N/NC(=O)CNC(=O)c1ccccc1Cl,?,3%,-8%,0%,21µM*,-12%
COc1ccc(Cl)cc1CC1(C)C(=O)Nc2c(Cl)cccc21 (centres undefined),23µM*,/,/,/,?,-10%
COCCCNC(=O)CSC1=Nc2ccccc2C2=NC(CCC(=O)NCc3ccccc3OC)C(=O)N12 (centres undefined),18µM*,4%,6%,-7%,16µM*,/
Fc1c(F)c(-n2nnc3ccccc32)c(F)c(F)c1Cl,-20%,/,4%,28%,0%,-4%
O=C(Nc1ccc2nc(C3CC3)n(Cc3ccc(F)cc3)c(=O)c2c1)c1ccco1,?,10%,6%,-6%,20µM*,2%
Nc1ccn(CC(=O)NCCNc2ccc([N+](=O)[O-])cn2)c(=O)n1,-8%,0%,0%,-4%,?,-16%
CC(C)CCNC(=O)c1c2c(nc3ccccc13)C(=O)N(C1CCCCC1)C2,?,7%,15%,22%,?,/
CC(=O)c1ccc(NC(=O)N2CCN(c3cccc(Cl)c3)CC2)cc1,12µM*,-1%,7%,-18%,12µM*,1%
CC(=O)/C(=N/Nc1cccc(C)c1)N1CCOCC1,?,10%,1%,-1%,6.5µM*,-8%
SMILES,TDP1 cell noCPT,TDP1 inh,VDR inh,GCN5L2 inh,DT40 TDP1 CPT,PLK1 PBD block
COC(=O)c1scc(-c2ccc(C)cc2)c1S(=O)(=O)N1CCN(c2ccccc2)CC1,9.2µM*,7%,1%,-21%,12µM*,/
Cc1ccc(S(=O)(=O)N2CCC(C(=O)NNS(=O)(=O)c3ccc(Cl)cc3)CC2)cc1,1%,-10%,11%,-4%,-10%,2%
Oc1c(CN2CCOCC2)cc(-c2ccccc2)cc1CN1CCOCC1,-8%,2%,-7%,-5%,-19%,-3%
O=c1c2ccccc2nc(-c2ccc(Cl)cc2)n1CCCCOc1ccc(F)cc1,-10%,/,13%,-4%,-19%,/
Cc1cccc2cc(CN(C(=O)c3ccc(-c4ccc(F)cc4)cc3)C3CC3)c(N3CCC(O)CC3)nc12,23µM*,/,/,/,?,/
O=c1c(CCc2ccccc2)nc2cnc(N3CCOCC3)nc2n1Cc1ccc(F)cc1,-2%,/,-9%,?,-13%,/
Cc1ccc2nc3n(c(=O)c2c1)-c1cc2ccccc2cc1C(=O)NC3CC(C)C (centres undefined),16µM*,/,/,/,16µM*,-1%
Cc1oc(-c2cccc(Cl)c2)nc1CN1CCCC(C(=O)NCCc2ccc(Cl)cc2)C1 (centres undefined),?,6%,-11%,-1%,?,/
COCCn1c(=O)c(-c2cccs2)nc2cnc(Oc3ccc(OC)cc3)nc21,26µM*,/,-26%,-25%,?,/
COc1ccccc1CNc1nc(NC(C)C)nc2ccsc12,12µM*,/,/,/,12µM*,-6%
CCN1C(=O)[C@H]2[C@@H](c3ccc(-c4ccccc4)c(OC)c3)N[C@@](Cc3ccccc3)(C(=O)OC)[C@H]2C1=O,-12%,-1%,-7%,-18%,9%,-5%
O=c1c2sc3ccccc3c2n(Cc2ccccc2F)c(=O)n1Cc1ccccc1,?,4%,-4%,-4%,-18%,/
COc1cccc(/C=N/Nc2nc3ccccc3[nH]2)c1OC,-27%,5%,4%,-7%,7%,-11%
Nc1cc(=O)nc(SCC(=O)Nc2ccc(F)cc2)n1CCc1ccccc1,-16%,10%,18%,0%,1%,/
CCOC(=O)C1=C(C)N=c2s/c(=C\c3ccc(OCC(=O)O)cc3)c(=O)n2C1c1ccc(Cl)cc1 (centres undefined),?,/,79µM*,-24%,?,10%
COc1ccc(S(=O)(=O)N2CCOCC2)cc1NC(=O)CSc1n[nH]c(C(C)C)n1,-16%,2%,1%,-7%,4%,27µM*
